Compound activity from PubChem BioAssay.
KCNQ2 inh: rat KCNQ2 potassium channel inhibitors, primary screen, cell-based, CHO-K1, FluxOR thallium flux, B-score; Potassium voltage-gated channel subfamily KQT member 2 (Rattus norvegicus), O88943; 20 min; active compounds read low; B-score at 10 µM; 310,000 compounds, 1.1% hits; AID 2156, 2009;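 active = fluorescence ratio B-score at most minus 3 library SDs, with starting brightness B-score within 2 library SDs, cut at about -5.5 in these data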
Target sequence (O88943 whole entry, looked up): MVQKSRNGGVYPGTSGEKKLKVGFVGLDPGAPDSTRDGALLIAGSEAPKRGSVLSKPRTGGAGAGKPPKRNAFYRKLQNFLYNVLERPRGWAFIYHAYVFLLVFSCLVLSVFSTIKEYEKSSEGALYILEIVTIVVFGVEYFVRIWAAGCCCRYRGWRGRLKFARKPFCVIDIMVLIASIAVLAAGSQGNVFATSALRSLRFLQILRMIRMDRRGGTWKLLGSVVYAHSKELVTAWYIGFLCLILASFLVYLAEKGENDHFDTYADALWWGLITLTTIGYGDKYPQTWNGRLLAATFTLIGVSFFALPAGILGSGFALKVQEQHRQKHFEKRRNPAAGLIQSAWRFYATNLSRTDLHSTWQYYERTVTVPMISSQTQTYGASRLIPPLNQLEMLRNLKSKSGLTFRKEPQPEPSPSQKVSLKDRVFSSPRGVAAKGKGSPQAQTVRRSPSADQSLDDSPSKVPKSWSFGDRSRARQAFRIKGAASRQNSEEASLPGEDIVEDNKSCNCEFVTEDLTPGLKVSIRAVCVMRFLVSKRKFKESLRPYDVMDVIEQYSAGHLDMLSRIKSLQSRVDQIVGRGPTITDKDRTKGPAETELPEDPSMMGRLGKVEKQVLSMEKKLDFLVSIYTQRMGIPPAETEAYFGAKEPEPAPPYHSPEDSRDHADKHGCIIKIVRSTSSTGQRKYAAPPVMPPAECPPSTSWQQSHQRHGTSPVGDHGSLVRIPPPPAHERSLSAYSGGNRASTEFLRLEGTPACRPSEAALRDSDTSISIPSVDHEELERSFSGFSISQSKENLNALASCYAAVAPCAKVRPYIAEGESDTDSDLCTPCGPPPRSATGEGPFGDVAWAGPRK
KCNQ2 enhance: potentiators of rat KCNQ2 potassium channel. Potassium voltage-gated channel subfamily KQT member 2 (Rattus norvegicus), O88943. CHO-K1 KCNQ2, FluxOR thallium flux fluorescence; active compounds read high. B-score at 10 µM. 310,000 compounds, 0.54% hits. AID 2239, 2010;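 active = fluorescence ratio B-score at least 3 SD of library B-scores, with initial fluorescence B-score within 3 of them, cut at about 5.3 in these data; same plate scores as AID 2156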;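 also: B-score of peak minus minimum over baseline fluorescence ratio after K+ and Tl+ stimulus; positive B-score means potentiation of KCNQ2 with more thallium influx and brighter signal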
Each line names hits and unclear results; the compound was inactive in the other large screens. Rows were chosen to be rich in hits. Some 1.6% of all compounds tested hit in one or more screens of this group.

CCOc1ccc(OCC(=O)OCC(=O)NNC(=O)c2ccc([N+](=O)[O-])cc2)cc1	none (no result: KCNQ2 enhance)
CCNc1nc(NC(C)C)nc(SCCOc2ccc(C)cc2)n1	KCNQ2 inh -5.6
CCN(CC)c1nc(C#N)nc(N(CC)CC)n1	none (no result: KCNQ2 enhance)
CCN1CCN(c2c(/C=C3\SC(=S)N(Cc4ccco4)C3=O)c(C)c(C#N)c(=O)n2C)CC1	KCNQ2 inh -7.7
COc1ccc2nc(NC(=O)c3sc4nc(C)cc(C)c4c3N)sc2c1	none
CC(C)(c1ccccc1)c1ccc(OCCn2cnc3ccccc3c2=O)cc1	KCNQ2 inh -7.41
COc1ccc(C(CNC(=O)c2oc3ccc(Br)cc3c2C)N2CCCCC2)cc1 (centres undefined)	KCNQ2 inh -6.22
COc1ccccc1NS(=O)(=O)c1ccc(Cl)c(NC(=S)NC(=O)C2CCCC2)c1	none (no result: KCNQ2 enhance)
COc1cc2cc(C(c3nnnn3C3CCCC3)N3CCCCCC3)c(=O)[nH]c2cc1OC (centres undefined)	KCNQ2 inh -11
CCCOP(=O)(c1ccc(N(C)C)cc1)C(O)c1c(Cl)cccc1Cl (centres undefined)	none
COc1ccc(CNC(=O)c2cc3c(s2)CN(Cc2ccccc2)C3)cc1	none (no result: KCNQ2 enhance)
COc1cccc(OC)c1C(=O)OCCCOC(=O)c1c(OC)cccc1OC	none
O=C(NC(=S)N1CCCCCC1)c1ccccc1Cl	none
COc1cccc(CNC(=O)CN2c3cccc4cccc(c34)S2(=O)=O)c1	none
Cc1[nH]c2ccc(C(=O)N3CCCC3)cc2c1C	none
O=C(Cc1ccccc1[N+](=O)[O-])OCC(=O)N1CCN(c2ccccc2)CC1	none (no result: KCNQ2 enhance)
Cc1c(Cl)cccc1NC(=O)CC1Oc2ccccc2NC1=O (centres undefined)	none
O=[N+]([O-])c1cc(Cl)ccc1N1CCN(c2cccc(C(F)(F)F)c2)CC1	KCNQ2 inh -6.2
COCCCN1CCN(C2Cc3ccccc3Sc3ccc(Cl)cc32)CC1 (centres undefined)	none (no result: KCNQ2 enhance)
COc1ccc2o/c(=N\O)c(C(=O)Nc3ccc(C)cc3)cc2c1	KCNQ2 inh -10
CCCn1nc(Oc2nc(N(C)C)nc(N(C)C)n2)ccc1=O	none
COc1ccc(CCNC(=O)c2cc(=O)c3cc(C)ccc3o2)cc1OC	none
COc1ccc(-n2c(C)cc(/C=C3\SC(=S)N(Cc4ccco4)C3=O)c2C)cc1	none (no result: KCNQ2 enhance)
O=C(COC(=O)c1ccc(Cl)cc1O)NCCN1C(=O)CSC1=O	none
CCN(CC)S(=O)(=O)c1cccc(NC(=O)c2cc(=O)[nH]c3ccccc23)c1	none
COc1ccc(N2C(=O)CSC23C(=O)N2c4c(cccc43)C(C)=CC2(C)C)cc1 (centres undefined)	KCNQ2 inh -6.2
C=C(C)CNC(=S)N/N=C/C1=CCC2CC1C2(C)C (centres undefined)	none
Cc1cc(C)c2sc(N(CCCN(C)C)C(=O)c3ccc(S(=O)(=O)N4CCCc5ccccc54)cc3)nc2c1	KCNQ2 inh -7.67
CC(C)c1ccc(OCc2ccc(C(=O)N3CCCC3)o2)cc1	none
Cn1nnc2c[n+](CC(=O)c3ccc(Cl)cc3)cc(Br)c21	KCNQ2 inh -6.1
Cc1ccc(N=Cc2cc(Br)cc(Cl)c2O)cc1	KCNQ2 enhance 12.3
Clc1ccccc1OCCCn1ccnc1	none
O=C(Nc1ccc([N+](=O)[O-])cn1)c1cc(-c2cccc(Br)c2)nc2ccccc12	none (no result: KCNQ2 enhance)
Cc1cc(S(=O)(=O)c2ccc([N+](=O)[O-])cn2)ccc1Br	none (no result: KCNQ2 enhance)
COc1ccc(/C(C)=N\O)cc1OC	none
COc1ccc(N2CCN(C(=O)C3CCN(C(=O)c4ccc([N+](=O)[O-])cc4)CC3)CC2)cc1	none (no result: KCNQ2 enhance)
COCCCNC(=O)c1cc(Nc2ccc(OC)cc2OC)nc2ccccc12	none
Cc1cc(C)cc(NCc2cc3c(cc2[N+](=O)[O-])OCO3)c1	KCNQ2 inh -6.23
COC1=C(Nc2ccccc2OC)C(=O)c2ccccc2C1=O	none (no result: KCNQ2 enhance)
Cc1ccc(N2C(=O)C3ON(c4ccccc4)C(CC(C)C)C3C2=O)cc1 (centres undefined)	none (no result: KCNQ2 enhance)
O=C(NCCc1ccc(Cl)cc1)C1COc2ccccc2O1 (centres undefined)	KCNQ2 inh -6.03
COc1ccc(NC(=O)N(Cc2cccnc2)Cc2ccccc2Cl)c(OC)c1	KCNQ2 inh -5.8
COc1ccc(S(=O)(=O)N2CCCCCC2)cc1C(=O)N(C)Cc1cccs1	none
CCOc1cc(S(=O)(=O)n2cc(-c3ccc(F)cc3)c(N)n2)cc(OCC)c1OCC	none (no result: KCNQ2 enhance)
COC(=O)c1c(-c2c(Cl)cccc2Cl)noc1NC(=O)NN1CCOCC1	none (no result: KCNQ2 enhance)
CCSC1=C(C#N)C(c2cccs2)C(C(=O)OC)=C(C)N1 (centres undefined)	none
O=C(Cn1c(=O)n(CC(=O)NCc2ccccc2)c2ccccc21)NCc1ccccc1	none (no result: KCNQ2 enhance)
Cn1c(CNC(=O)c2ccc3c(c2)OCO3)nnc1SCC(=O)Nc1ccc(F)cc1	none
CS(=O)(=O)N(CC(=O)Nc1ccc(S(=O)(=O)N2CCCC2)cc1)c1ccccc1	none (no result: KCNQ2 enhance)
COc1ccc(S(=O)(=O)N2CCC3(CC2)OCCN3S(=O)(=O)c2c(C)cc(C)cc2C)cc1	none (no result: KCNQ2 enhance)
CCC(C)c1ccc(C(CC)NC(=O)C2CCCO2)cc1 (centres undefined)	none
CO/N=C(\Cn1ncc(N2CCCC2)c(Br)c1=O)c1ccc(Cl)cc1	none (no result: KCNQ2 enhance)
CC1=NN(C(=O)c2ccccc2Br)C(O)(c2ccc(Cl)cc2)C1 (centres undefined)	none
CC(C)[C@@H]1CC[C@@H](C)c2c(-c3ccccc3)n[nH]c21	KCNQ2 inh -7.2
O=C(NCC1(c2ccccc2)CCCC1)C(=O)NCC1(c2ccccc2)CCCC1	none (no result: KCNQ2 enhance)
CSc1ccc(S(=O)(=O)NCc2ccccc2C)cc1	KCNQ2 inh -6.1
O=C(CCc1nnc(-c2ccsc2)o1)NCc1ccccc1OC(F)(F)F	KCNQ2 inh -6.3
O=C(NC1CCCC1)c1cc(COc2ccc3ncccc3c2)on1	none
CCC1=Nc2cc(C(=O)NCCCN3CCN(C)CC3)ccc2Sc2ccccc21	none (no result: KCNQ2 enhance)
Cc1cc(C(C)(C)C)cc(C)c1C[n+]1ccc2ccccc2c1	none (no result: KCNQ2 enhance)
COc1cc(-c2nnc(SC/C=C/c3ccccc3)n2N)cc(OC)c1OC	KCNQ2 inh -5.9
CN1/C(=C\C(=S)NC(=O)c2ccc([N+](=O)[O-])cc2)C(C)(C)c2ccccc21	none (no result: KCNQ2 enhance)
CC(C)CN(CCOc1cccc(N2C(=O)C3=C(CCCC3)C2=O)c1)CC(C)C	none (no result: KCNQ2 enhance)
CCCCc1ccc(NC(=O)CSc2nc(=O)n(CCCN3CCOCC3)c3c2CCC3)cc1	none (no result: KCNQ2 enhance)
CCc1nc(SCC(=O)Nc2ccccc2OC)c2c(C)c(C)sc2n1	KCNQ2 inh -5.8
CCC1(c2ccc(F)cc2)NC(=O)N(CC(=O)Nc2cccnc2Cl)C1=O (centres undefined)	none (no result: KCNQ2 enhance)
Cc1ccc(S(=O)(=O)N(C)c2ccc(OCC(=O)NCC3(N(C)C)CCCCC3)cc2)cc1	none (no result: KCNQ2 enhance)
COCC(C)NCC(=O)NC(C)CCc1ccccc1 (centres undefined)	none
CCCn1c2ccc(C)cc2c2n[nH]c(=S)nc21	none
Cc1nc(N)sc1-c1csc(Nc2ccccn2)n1	KCNQ2 enhance 6.8
CCC(C)(C)NC(=O)CSc1nc(Cc2ccccc2)nc2ccccc12	KCNQ2 inh -6.35
S=C(NCc1ccccc1)Nc1cccc2ccccc12	none
COc1ccc(Cn2nnnc2C(c2cc3cc(C)ccc3[nH]c2=O)N2CCN(C)CC2)cc1 (centres undefined)	none (no result: KCNQ2 enhance)
CCN(C(=O)C1CCCN(c2ncnc3c2nc2n3CCCCC2)C1)c1cccc(Cl)c1 (centres undefined)	none (no result: KCNQ2 enhance)
Cc1ccc(C(NC(=O)NC(C)c2ccccc2)C(Cl)(Cl)Cl)cc1F (centres undefined)	KCNQ2 enhance 17
Cc1cc(C)c(Cn2c3ccccc3c3cnn(CC(=O)NCCN4CCOCC4)c(=O)c32)c(C)c1	none
COC(=O)C(CC(=O)c1ccc(Cl)cc1)c1ccc(C(C)C)cc1 (centres undefined)	KCNQ2 inh -5.9
